Screening results from PubChem BioAssay.
Pol kappa inh: blocks human DNA polymerase kappa activity. Q9UBT6. purified Pol kappa, fluorescent DNA synthesis assay, 10 min. Potency, µM (doses to about 107 µM), actives largely listed as inhibitors. hit rate 0.53% among 400,000. AID 588579
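First, compounds were pin-transferred onto 10 nM Pol kappa. After 15 min at room temperature, substrate was added to 50 nM final. Fluorescence was then measured kinetically at 0 and 10 min.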
PI5P4K alpha inh: inhibitors of human PI5P4K alpha | P48426 | PI5P4Kalpha enzyme, ADP-Glo luminescence, 60 min; active compounds read low | max response, % | hit rate 1.2% among 330,000 | AID 652105; active = max response of -50% or lower; inconclusive = between -30% and -50%; inactive = -30% or higher; note: value at the top dose of about 77 µM
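ADP-Glo luminescence end-point after a 60 min room-temperature kinase reaction. PI5P4Kalpha and substrate in HEPES pH 7.4 buffer with EGTA, 0.1% CHAPS and 5% DMSO; ATP at 5 microM final.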
Pol iota inh: DNA polymerase iota (human) inhibition; hit rate 1% among 390,000; Q9UNA4; Pol iota fluorescent replication assay, 10 min; AID 588590; Potency, µM (series often up to 115 µM), most hits filed as inhibitors
Target sequence (Q9UNA4 whole entry, looked up): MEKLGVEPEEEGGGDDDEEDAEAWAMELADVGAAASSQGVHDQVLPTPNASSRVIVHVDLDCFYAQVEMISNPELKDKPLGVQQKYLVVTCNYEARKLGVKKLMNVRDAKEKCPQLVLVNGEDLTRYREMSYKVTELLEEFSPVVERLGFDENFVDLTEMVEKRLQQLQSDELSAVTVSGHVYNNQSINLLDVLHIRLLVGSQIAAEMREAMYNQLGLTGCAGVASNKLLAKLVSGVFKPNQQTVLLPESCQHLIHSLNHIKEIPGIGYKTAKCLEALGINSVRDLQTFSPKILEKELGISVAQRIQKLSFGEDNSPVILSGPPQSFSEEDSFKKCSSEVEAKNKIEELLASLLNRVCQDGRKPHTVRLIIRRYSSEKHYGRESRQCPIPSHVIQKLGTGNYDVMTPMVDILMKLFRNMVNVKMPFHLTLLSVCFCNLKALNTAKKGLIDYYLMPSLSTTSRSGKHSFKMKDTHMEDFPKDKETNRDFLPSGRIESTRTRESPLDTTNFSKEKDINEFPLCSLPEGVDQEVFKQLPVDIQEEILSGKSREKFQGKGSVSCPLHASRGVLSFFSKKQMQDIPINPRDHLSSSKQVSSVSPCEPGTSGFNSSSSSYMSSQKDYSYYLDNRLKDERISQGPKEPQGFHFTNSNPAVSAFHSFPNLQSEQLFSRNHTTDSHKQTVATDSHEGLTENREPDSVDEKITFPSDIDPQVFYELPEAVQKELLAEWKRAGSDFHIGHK
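Fluorescent replication assay read twice, at 0 min and 10 min after adding 50 nM (final) substrate. Enzyme (10 nM) and compounds were first incubated 15 min at room temperature; enzyme-free buffer wells were negative controls.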
POLH inh: DNA polymerase eta (human) inhibition; Q9Y253; recombinant Pol eta, fluorescent DNA replication assay; hit rate 1.2% among 390,000; Potency, µM (top dose mostly 114 µM), hits mostly inhibitors; AID 588591
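Fluorescent replication assay: 50 nM final substrate added after a 15 min room-temperature compound preincubation with 10 nM enzyme. Signal taken at 0 min and again at 10 min.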
WRN inhibitor: blocks human WRN helicase; Q14191; WRN helicase unwinding, fluorescent forked duplex, kinetic; Potency, µM (series often up to 114 µM), usual class: inhibitors; hit rate 0.46% among 360,000; AID 651768; note: nearly all actives have a fitted effect of over 55% in size
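Kinetic red-fluorescence monitoring (525/598 nm) tracks WRN helicase activity after 100 nM fluorophore-quencher forked duplex and 2 mM ATP are added to 20 nM enzyme pretreated 15 min at room temperature with compound.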
Pol beta inh: blocks human DNA polymerase beta activity; hit rate 1.3% among 340,000; Pol beta primer extension/strand displacement, fluorescence kinetic; Potency, µM (highest dose often 114 µM), hits mostly inhibitors
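Values derive from four-parameter Hill fits of normalized kinetic data: reads at 0 and 10 min following addition of 50 nM substrate to 10 nM Pol beta preincubated 15 min with compound.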
Of the large screens only hits and unclear results are named; the others gave an inactive call; ! = not confirmed by another sample. Most compounds without a hit are left out; they make up all but 2.8% or so of the library. Unless noted, calls come from the whole dose curve; as a rule, active = well fitted curve in the direction sought with a large enough effect; inconclusive = small, poorly fitted or top-dose-only effect, or another doubt; inactive = no such curve, though single readings can be large; an effect the other way counts as inactive or inconclusive.

O=C(c1cc(COc2cccc(C(F)(F)F)c2)on1)N1CCC(Oc2cccnc2)CC1	none
NC(=O)c1ccsc1NC(=O)COC(=O)c1cc(=O)[nH]c2ccccc12	Pol iota inh inconclusive, POLH inh 40µM, WRN inhibitor inconclusive (no result: Pol beta inh)
Cc1c(-c2ccncc2)oc2ccc(Br)cc2c1=O	none (no result: Pol kappa inh, PI5P4K alpha inh, Pol iota inh, POLH inh, WRN inhibitor)
COc1ccc([C@H]2Oc3cc(O)cc(O)c3C(=O)C2[C@@H]2C(=O)c3c(O)cc(O)cc3O[C@@H]2c2ccc(OC)cc2)cc1 (stereo partly specified)	PI5P4K alpha inh -58.0, Pol beta inh inconclusive
CC(=O)N(C(C)=O)N1C(=O)/C(=C/c2ccc(Cl)cc2)SC1=S	Pol iota inh 25µM, POLH inh 28µM, WRN inhibitor inconclusive, Pol beta inh inconclusive
Cc1cccc(-n2nc3c(c2NC(=O)C2CC2)CS(=O)(=O)C3)c1C	none
c1csc(Cc2nn3c(-c4ccncc4)nnc3s2)c1	Pol kappa inh 39.8µM, Pol iota inh 20µM, POLH inh inconclusive, WRN inhibitor inconclusive, Pol beta inh 31.6µM (no result: PI5P4K alpha inh)
Cc1ccc(OCc2nn3c(-c4ccco4)nnc3s2)cc1	none
O=C(CCCN1C(=O)/C(=C/c2cccc(Br)c2)SC1=S)NCCCN1CCOCC1	Pol iota inh inconclusive
O=C(CCCN1C(=O)/C(=C\c2ccccc2)SC1=S)Nc1ccc(C(=O)O)cc1	Pol iota inh inconclusive, POLH inh inconclusive
Nc1cc(N)cc(N)c1	Pol kappa inh inconclusive, Pol iota inh 1.6µM (no result: PI5P4K alpha inh, POLH inh, WRN inhibitor, Pol beta inh)
COC(=O)C1C[C@@H]2C3=C(C(=O)[C@@](C)(NC(=O)c4ccccc4)C3[C@H](C(=O)OC)C1)[C@H](C)n1c(=O)n(-c3ccccc3)c(=O)n12 (stereo partly specified)	none (no result: PI5P4K alpha inh, POLH inh, WRN inhibitor, Pol beta inh)
O=C(CN1C(=O)S/C(=C/c2cccs2)C1=O)N1CCCC1	none (no result: Pol beta inh)
COc1ccc(CCN2C(=O)CC(C(N)=O)SC2=Nc2ccccc2)cc1 (stereo unspecified)	Pol iota inh 79µM, POLH inh inconclusive, Pol beta inh inconclusive
CCN1C/C(=C/c2ccc(N3CCOCC3)cc2)C(=O)/C(=C/c2ccc(N3CCOCC3)cc2)C1	Pol kappa inh inconclusive, Pol iota inh 79µM, POLH inh inconclusive, WRN inhibitor 79µM, Pol beta inh inconclusive
CN(C)CC1CC/C(=C\c2ccc(O)cc2)C1=O (stereo unspecified)	Pol iota inh inconclusive, POLH inh inconclusive, WRN inhibitor 11.2µM (no result: Pol beta inh)
COc1ccc(/C=C2\SC(=S)NC2=O)cc1OS(=O)(=O)c1ccc(NC(C)=O)cc1	PI5P4K alpha inh -88, Pol iota inh inconclusive, POLH inh inconclusive, WRN inhibitor inconclusive, Pol beta inh inconclusive
CN(C)CCCN1C(=O)c2cccc3cccc(c23)C1=O	Pol beta inh inconclusive
Cc1ccc(-c2nnc(SCC(=O)Nc3sc(C)c(C)c3C#N)n2C)cc1	POLH inh inconclusive, Pol beta inh 22.4µM
COc1ccc(-n2ccnc(NCc3cccs3)c2=O)cc1	none (no result: PI5P4K alpha inh, WRN inhibitor)
CCOC(=O)c1cccc2c1N[C@@H](c1ccc(F)cc1)[C@H]1CC=C[C@@H]21	Pol beta inh inconclusive (no result: PI5P4K alpha inh, WRN inhibitor)
O=C1c2c(O)cc(O)cc2O[C@H](c2ccc(O)c(O)c2)C1O (stereo partly specified)	Pol kappa inh 1.34µM (no result: PI5P4K alpha inh, Pol iota inh, POLH inh, WRN inhibitor, Pol beta inh)
COc1ccc(CCNC(=O)c2nnn(CC(=O)Nc3ccccc3)c2N)cc1OC	Pol iota inh inconclusive, WRN inhibitor inconclusive, Pol beta inh inconclusive
Fc1ccc(C2=CC(c3ccco3)n3ncnc3N2)cc1 (stereo unspecified)	POLH inh inconclusive
O=C(CC1N=C2c3ccccc3N=C(SCc3ccc(Cl)cc3)N2C1=O)NCc1ccco1 (stereo unspecified)	Pol kappa inh inconclusive, PI5P4K alpha inh inconclusive, Pol iota inh inconclusive, POLH inh 79.4µM, Pol beta inh inconclusive
Cc1ccc(NS(=O)(=O)c2ccc3c(c2)N(C)C(=O)CC(=O)N3C)cc1Cl	none (no result: PI5P4K alpha inh, WRN inhibitor)
Oc1ccc2c(c1)OCC1(O)Cc3cc(O)c(O)cc3C21 (stereo unspecified)	Pol kappa inh 32µM!, PI5P4K alpha inh -88, POLH inh 18µM, WRN inhibitor 8.9µM (no result: Pol beta inh)
C1CCC(NC2=NCCC2)CC1	none (no result: PI5P4K alpha inh)
